Assay results reported in PubChem BioAssay (EPA / NIEHS).
Active and inactive are the calls of the source. How the source made its calls: active means hit-call score of the fitted dose curve at least 0.9, where 1 is the maximum; inactive means score below 0.9.

Assays:
[1] = read-out: Monokine induced gamma interferon (MIG), CXCL9 (gene 4283); assay: BSK_3C_MIG: BioMAP Diversity Plus: 3C Assay for Monokine induced gamma interferon (MIG) Biomarker Activity (AID 2283021); settings: primary human endothelial cells (HUVEC); actives raise or lower the signal
Summary of the method: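 After 24 h of treatment, human umbilical vein endothelial cultures (3C system) had their MIG biomarker level determined by ELISA, with DMSO serving as negative control.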

[2] = BSK_3C_SRB: Viability Assessment in the BioMAP Diversity Plus: 3C Assay (AID 2283023); settings: primary human endothelial cells (HUVEC);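 further: fitted both ways against DMSO so a hit may be signal rise or drop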
Summary of the method: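 Human umbilical vein endothelial cells in the 3C system, treated 24 h. Total protein measured by 0.1% sulforhodamine B staining after 10% TCA fixation, read at 560 nm; bidirectional fit versus DMSO.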

[3] = read-out: Matrix Metallopeptidase 1 (MMP1), MMP1 (gene 4312); assay: BSK_BE3C_MMP1: BioMAP Diversity Plus: BE3C Assay for Matrix Metallopeptidase 1 (MMP1) Biomarker Activity (AID 2283024); settings: primary human bronchial epithelial cells; actives raise or lower the signal
Summary of the method: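 Dose cells, wait 24 h, run MMP1 ELISA; cells are human bronchial epithelial primaries. Both increases and decreases relative to DMSO counted.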

[4] = BSK_3C_Vis: BioMAP Diversity Plus: 3C Assay for Morphology Visualization (AID 2283025); settings: primary human endothelial cells (HUVEC);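 further: fitted both ways so gain or loss versus DMSO counts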;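 on AC50: light microscopy image of cell morphology used as background control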
Summary of the method: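 Endothelial cells from human umbilical vein were treated with test chemicals for 24 h and inspected by light microscopy for changes in cell conformation.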

[5] = read-out: Pselectin, SELP (gene 6403); assay: BSK_4H_Pselectin: BioMAP Diversity Plus: 4H Assay for Pselectin Biomarker Activity (AID 2283026); settings: primary human endothelial cells (HUVEC); actives raise or lower the signal
Summary of the method: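 Human vascular endothelium from umbilical vein; P-selectin measured by ELISA at 24 h post-dose, with cytotoxicity checked by sulforhodamine B total-protein staining in parallel cultures (0.1% SRB after 10% TCA fixation, read at 560 nm).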

[6] = BSK_4H_SRB: Viability Assessment in the BioMAP Diversity Plus: 4H Assay (AID 2283027); settings: primary human endothelial cells (HUVEC);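 further: cells exposed to compound for 24 h before staining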
Summary of the method: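 Human umbilical vein endothelial cells were dosed with chemical and, after 24 h, fixed with 10% TCA, stained with 0.1% sulforhodamine B, and read at 560 nm to give total protein as a cytotoxicity measure. Bidirectional fitting relative to DMSO control.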

[7] = BSK_BE3C_SRB: Viability Assessment in the BioMAP Diversity Plus: BE3C Assay (AID 2283028); settings: primary human bronchial epithelial cells;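 on AC50: fitted both ways so AC50 may mark signal gain or loss versus DMSO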
Summary of the method: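 Human bronchial epithelial primary cells in confluent culture, 24 h after chemical dosing; total protein by 0.1% SRB staining after 10% TCA fixation, read at 560 nm. Bidirectional fitting versus DMSO baseline.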

[8] = read-out: Vascular endothelial growth factor receptor 2 (Homo sapiens) (UniProt P35968); assay: BSK_4H_VEGFRII: BioMAP Diversity Plus: 4H Assay for Vascular endothelial growth factor receptor 2 (VEGFR2) Biomarker Activity (AID 2283031); settings: primary human endothelial cells (HUVEC); actives raise or lower the signal
Summary of the method: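 Primary human umbilical vein endothelial cells (4H system), 24 h exposure; cell-surface VEGFR2 measured by ELISA. Bidirectional fitting versus DMSO; cytotoxicity checked in parallel by SRB total-protein staining.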

[9] = read-out: Human Leukocyte Antigen - DR isotype (HLADR), HLA-DRA (gene 3122); assay: BSK_BE3C_HLADR: BioMAP Diversity Plus: BE3C Assay for Human Leukocyte Antigen - DR isotype (HLADR) Biomarker Activity (AID 2283032); settings: primary human bronchial epithelial cells; actives raise or lower the signal
Summary of the method: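 Signal came from an ELISA for HLA-DR in human bronchial epithelial primary cells harvested 24 h after treatment; gain- and loss-of-signal fitting used DMSO controls as reference.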

[10] = read-out: Vascular cell adhesion molecule 1 (VCAM1), VCAM1 (gene 7412); assay: BSK_4H_VCAM1: BioMAP Diversity Plus: 4H Assay for Vascular cell adhesion molecule 1 (VCAM1) Biomarker Activity (AID 2283033); settings: primary human endothelial cells (HUVEC); actives raise or lower the signal
Summary of the method: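 Endpoint derived from bidirectional fitting against DMSO controls of VCAM-1 ELISA signal in umbilical vein endothelial cells sampled at 24 h following treatment.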

[11] = read-out: Monokine induced gamma interferon (MIG), CXCL9 (gene 4283); assay: BSK_BE3C_MIG: BioMAP Diversity Plus: BE3C Assay for Monokine induced gamma interferon (MIG) Biomarker Activity (AID 2283035); settings: primary human bronchial epithelial cells; actives raise or lower the signal
Summary of the method: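 ELISA read-out of MIG in human lung bronchial epithelial primary cultures, 24 h post-dosing. Bidirectional curve fit vs DMSO baseline.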

[12] = read-out: Plasminogen activator inhibitor-1 (PAI1), SERPINE1 (gene 5054); assay: BSK_BE3C_PAI1: BioMAP Diversity Plus: BE3C Assay for Plasminogen activator inhibitor-1 (PAI1) Biomarker Activity (AID 2283037); settings: primary human bronchial epithelial cells; actives raise or lower the signal
Summary of the method: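 PAI-1 biomarker levels in treated human bronchial epithelial cells are determined by ELISA at 24 h. Both increases and decreases relative to DMSO are fitted.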

[13] = read-out: urokinase plasminogen activator (uPA), PLAU (gene 5328); assay: BSK_BE3C_uPA: BioMAP Diversity Plus: BE3C Assay for urokinase plasminogen activator (uPA) Biomarker Activity (AID 2283038); settings: primary human bronchial epithelial cells; actives raise or lower the signal
Summary of the method: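 Primary human bronchial epithelial cells, uPA measured by ELISA 24 h after dosing. Bidirectional change relative to DMSO; cytotoxicity checked in parallel cultures by sulforhodamine B total-protein staining.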

[14] = read-out: Urokinase-type plasminogen activator receptor (uPAR), PLAUR (gene 5329); assay: BSK_BE3C_uPAR: BioMAP Diversity Plus: BE3C Assay for Urokinase-type plasminogen activator receptor (uPAR) Biomarker Activity (AID 2283039); settings: primary human bronchial epithelial cells; actives raise or lower the signal
Summary of the method: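 A uPAR ELISA serves as the readout, taken 24 h after treating primary human bronchial epithelial cells. Responses in either direction are fitted against DMSO, which defines baseline activity.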

[15] = read-out: Interleukin-6 (IL6), IL6 (gene 3569); assay: BSK_CASM3C_IL6: BioMAP Diversity Plus: CASM3C Assay for Interleukin-6 (IL6) Biomarker Activity for (AID 2283040); settings: primary human coronary artery smooth muscle cells; actives raise or lower the signal
[16] = read-out: Transforming growth factor beta 1 (TGFb1), TGFB1 (gene 7040); assay: BSK_BE3C_TGFb1: BioMAP Diversity Plus: BE3C Assay for Transforming growth factor beta 1 (TGFb1) Biomarker Activity (AID 2283036;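 further: TGF-b1 protein level measured by ELISA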); settings: primary human bronchial epithelial cells; actives raise or lower the signal
Summary of the method: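 In this human primary bronchial epithelial system, an ELISA quantified TGF-b1 one day after dosing. Endpoint changes in either direction were fitted relative to DMSO.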

[17] = read-out: Urokinase-type plasminogen activator receptor (uPAR), PLAUR (gene 5329); assay: BSK_4H_uPAR: BioMAP Diversity Plus: 4H Assay for Urokinase-type plasminogen activator receptor (uPAR) Biomarker Activity (AID 2283030); settings: primary human endothelial cells (HUVEC); actives raise or lower the signal
Summary of the method: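 Human umbilical vein endothelial cells in the 4H system, 24 h after chemical dosing. Cell-surface uPAR measured by ELISA, fitted in both directions versus DMSO; cytotoxicity checked by SRB total protein in parallel cultures.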

[18] = read-out: Interferon-gamma inducible Protein 10 (IP10), CXCL10 (gene 3627); assay: BSK_BE3C_IP10: BioMAP Diversity Plus: BE3C Assay for Interferon-gamma inducible Protein 10 (IP10) Biomarker Activity (AID 2283034); settings: primary human bronchial epithelial cells; actives raise or lower the signal
Summary of the method: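 Using primary human bronchial epithelial cultures, the assay captures IP-10 by ELISA one day (24 h) after exposure. Parallel SRB staining of total protein flags overt cytotoxicity. Fits run bidirectionally relative to DMSO.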

Measured: AC50

Cc1cc(C)c(O)c(C)c1
not listed: [16] | [17] | [18]
inactive: all other assays above

CN(C)C=O
not listed: [16] | [17] | [18]
inactive: all other assays above

CCCCC(CC)COC(=O)CCCCC(=O)OCc1ccccc1 (stereo unspecified)
not listed: [16] | [17] | [18]
inactive: all other assays above

CC(C)(C)c1cc(C(C)(C)C)c(O)c(C(C)(C)C)c1
active: [3] 10.5 µM | [5] 20 µM | [13] 5.06 µM
not listed: [17] | [18]
inactive: all other assays above

CCCCCCC(=O)O
not listed: [18]
inactive: all other assays above

c1ccc2cc3c(ccc4ccccc43)cc2c1
active: [3] 1.42 µM | [4] 9.8 µM | [12] 3.97 µM
not listed: [16] | [18]
inactive: all other assays above

CC1=C(/C=C/C(C)=C/C=C/C(C)=C/C(=O)O)C(C)(C)CCC1
active: [3] 0.854 µM | [5] 31.7 µM | [9] 20 µM | [10] 26.3 µM | [15] 2.7 µM
not listed: [18]
inactive: all other assays above

CC[C@H](C)[C@@H](C(=O)O)n1sc2ccccc2c1=O
not listed: [16]
inactive: all other assays above

CCCCCCCC(=O)O
not listed: [16]
inactive: all other assays above

CCCCOCCO
not listed: [16] | [18]
inactive: all other assays above

O=c1c(-c2ccc(O)cc2)coc2cc(O)ccc12
active: [5] 20 µM
not listed: [16] | [17] | [18]
inactive: all other assays above

O=C(O)Cc1cc(I)c(Oc2cc(I)c(O)c(I)c2)c(I)c1
active: [5] 20.2 µM | [7] 8.8 µM | [9] 5.22 µM | [10] 19.5 µM | [11] 9.13 µM | [12] 4.21 µM | [14] 10.4 µM | [15] 21.7 µM
inactive: [1] | [2] | [3] | [4] | [6] | [8]

Oc1cccc(O)c1
not listed: [16] | [18]
inactive: all other assays above

CC(C)(C)c1cccc(C(C)(C)C)c1O
not listed: [16] | [17] | [18]
inactive: all other assays above
